Results from the supplement of paper PMC6897291.

Key:
RIVA [1] = assay: growth inhibition by drug plus 177Lu-lilotomab satetraxetan (1 - RLU/untreated control) (fraction); higher = stronger inhibition; conditions: 177Lu-lilotomab satetraxetan 0.5 ug/ml
Outline: (§1)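 With or without 18 h pretreatment by a radiolabelled anti-CD37 antibody conjugate (~600 MBq/mg; 0.5 µg/ml RIVA, 1 µg/ml U-2932), RIVA and U-2932 cells were washed and plated at 3,000 cells/well. Pre-printed compound doses were 10/100 nM for RIVA and 10/1,000 nM for U-2932. Growth inhibition uses RealTime-Glo RLU relative to the untreated no-drug wells. The calculation is 1 − RLU/mean of 48 such wells per plate, with reads daily from day 3 after 1 h at 37°C.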

U-2932 [2] = assay: growth inhibition by drug alone (1 - RLU/untreated control) (fraction); higher = stronger inhibition; conditions: 177Lu-lilotomab satetraxetan 0 ug/ml
Outline: as §1

RIVA [3] = assay: as above; conditions: 177Lu-lilotomab satetraxetan 0 ug/ml
Outline: as §1

U-2932 [4] = assay: growth inhibition by drug plus 177Lu-lilotomab satetraxetan (1 - RLU/untreated control) (fraction); higher = stronger inhibition; conditions: 177Lu-lilotomab satetraxetan 1 ug/ml
Outline: as §1

Structure (SMILES)	growth inhibition by drug plus 177Lu-lilotomab satetraxetan (RIVA [1]; 100 nM, time (day): 5)	growth inhibition by drug plus 177Lu-lilotomab satetraxetan (RIVA [1]; 100 nM, time (day): 6)	growth inhibition by drug alone (U-2932 [2]; 10 nM, time (day): 3)	growth inhibition by drug alone (U-2932 [2]; 10 nM, time (day): 4)	growth inhibition by drug alone (U-2932 [2]; 10 nM, time (day): 5)	growth inhibition by drug alone (U-2932 [2]; 10 nM, time (day): 6)	growth inhibition by drug alone (U-2932 [2]; 1000 nM, time (day): 3)	growth inhibition by drug alone (U-2932 [2]; 1000 nM, time (day): 4)	growth inhibition by drug alone (U-2932 [2]; 1000 nM, time (day): 5)	growth inhibition by drug alone (U-2932 [2]; 1000 nM, time (day): 6)	growth inhibition by drug alone (RIVA [3]; 10 nM, time (day): 3)	growth inhibition by drug alone (RIVA [3]; 10 nM, time (day): 4)	growth inhibition by drug alone (RIVA [3]; 10 nM, time (day): 5)	growth inhibition by drug alone (RIVA [3]; 10 nM, time (day): 6)	growth inhibition by drug alone (RIVA [3]; 100 nM, time (day): 3)	growth inhibition by drug alone (RIVA [3]; 100 nM, time (day): 4)	growth inhibition by drug alone (RIVA [3]; 100 nM, time (day): 5)	growth inhibition by drug alone (RIVA [3]; 100 nM, time (day): 6)	growth inhibition by drug plus 177Lu-lilotomab satetraxetan (U-2932 [4]; 10 nM, time (day): 3)	growth inhibition by drug plus 177Lu-lilotomab satetraxetan (U-2932 [4]; 10 nM, time (day): 4)	growth inhibition by drug plus 177Lu-lilotomab satetraxetan (U-2932 [4]; 10 nM, time (day): 5)	growth inhibition by drug plus 177Lu-lilotomab satetraxetan (U-2932 [4]; 10 nM, time (day): 6)	growth inhibition by drug plus 177Lu-lilotomab satetraxetan (U-2932 [4]; 1000 nM, time (day): 3)	growth inhibition by drug plus 177Lu-lilotomab satetraxetan (U-2932 [4]; 1000 nM, time (day): 4)	growth inhibition by drug plus 177Lu-lilotomab satetraxetan (U-2932 [4]; 1000 nM, time (day): 5)	growth inhibition by drug plus 177Lu-lilotomab satetraxetan (U-2932 [4]; 1000 nM, time (day): 6)	growth inhibition by drug plus 177Lu-lilotomab satetraxetan (RIVA [1]; 10 nM, time (day): 3)	growth inhibition by drug plus 177Lu-lilotomab satetraxetan (RIVA [1]; 10 nM, time (day): 4)	growth inhibition by drug plus 177Lu-lilotomab satetraxetan (RIVA [1]; 10 nM, time (day): 5)	growth inhibition by drug plus 177Lu-lilotomab satetraxetan (RIVA [1]; 10 nM, time (day): 6)	growth inhibition by drug plus 177Lu-lilotomab satetraxetan (RIVA [1]; 100 nM, time (day): 3)	growth inhibition by drug plus 177Lu-lilotomab satetraxetan (RIVA [1]; 100 nM, time (day): 4)
Nc1ncn([C@@H]2O[C@H](CO)[C@@H](O)[C@H]2O)c(=O)n1 [Azacitidine (Vidaza)]	0.362	0.374																														
Nc1cc(C(F)(F)F)c(-c2cc(N3CCOCC3)nc(N3CCOCC3)n2)cn1	0.402	0.384	-0.0505	-0.0268	-0.042	0.0241	0.632	0.62	0.563	0.519	-0.24	-0.261	-0.283	-0.377	-0.244	-0.324	-0.245	-0.359	-0.138	-0.0899	-0.0958	-0.0143	0.508	0.421	0.403	0.455	0.268	0.424	0.461	0.48	0.33	0.394
COc1ccc2c(c1)CCC1C2CCC2(C)C(NCCCCCCN3C(=O)C=CC3=O)CCC12 (stereo unspecified)	0.571	0.58	0.079	0.0406	0.0171	-0.0318	-0.0546	0.0273	-0.0312	-0.361	-0.042	-0.062	-0.0736	-0.13	-0.374	-0.291	-0.321	-0.444	0.00613	0.0631	0.103	0.161	-0.0126	0.0436	0.0468	0.107	0.506	0.561	0.586	0.598	0.502	0.567
Cc1ccc(C(=O)Nc2ccc(CN3CCN(C)CC3)c(C(F)(F)F)c2)cc1C#Cc1cnc2cccnn12	0.77	0.788	-0.0855	-0.101	-0.212	-0.304	0.619	0.711	0.699	0.718	-0.13	-0.226	-0.275	-0.383	0.59	0.607	0.6	0.53	-0.1	-0.0253	0.0155	0.0448	0.74	0.819	0.844	0.883	0.39	0.475	0.499	0.509	0.689	0.752
CCCCCOC(=O)Nc1nc(=O)n([C@@H]2O[C@H](C)[C@@H](O)[C@H]2O)cc1F [Capecitabine (Xeloda)]	0.465	0.483	-0.0672	-0.0894	-0.0926	-0.0992	-0.0819	-0.0438	-0.0714	0.0681	-0.345	-0.321	-0.354	-0.36	-0.381	-0.792	-0.367	-0.436	-0.101	-0.0507	0.0153	0.0328	-0.139	-0.0798	-0.0339	0.114	0.468	0.533	0.549	0.549	0.378	0.466
NC(=O)c1ccc2nc(-c3ccc(Oc4ccc(Cl)cc4)cc3)[nH]c2c1	0.523	0.501	0.00125	0.0235	0.00264	-0.0848	-0.16	-0.101	-0.0954	-0.129	-0.00863	-0.0511	-0.0793	-0.24	-0.111	-0.096	-0.133	-0.184	0.0152	0.0513	0.0592	0.129	-0.283	-0.107	-0.0258	0.0425	0.4	0.51	0.52	0.516	0.455	0.517
Cn1cncc1[C@@](N)(c1ccc(Cl)cc1)c1ccc2c(c1)c(-c1cccc(Cl)c1)cc(=O)n2C [Tipifarnib (Zarnestra)]	0.511	0.536	0.0908	0.0396	0.00741	-0.0584	0.757	0.8	0.836	0.863	-0.055	-0.241	-0.428	-0.678	-0.0203	-0.124	-0.267	-0.517	0.0185	0.0674	0.106	0.1	0.777	0.805	0.847	0.882	0.37	0.421	0.452	0.489	0.482	0.521
O=C(O[C@@H]1Cc2c(O)cc(O)cc2O[C@@H]1c1cc(O)c(O)c(O)c1)c1cc(O)c(O)c(O)c1 [(-)-Epigallocatechin gallate]	0.47	0.474	0.0464	-0.0176	-0.149	-0.234	-0.0141	-0.0657	-0.154	-0.12	-0.0443	-0.156	-0.418	-0.714	-0.587	-0.43	-0.44	-0.545	-0.0356	0.00037	-0.03	-0.022	0.0188	0.036	0.0512	0.127	0.452	0.532	0.55	0.559	0.363	0.454
